# Cycloheximide cs – affects cycloheximide protein synthesis inhibition readout, counter-screen; cell reporter, cycloheximide protein synthesis inhibition counterscreen; max response, %; 12% of 300,000 active; AID 2314; in the data active = max response mostly above about 13%, no sharp cut-off; inactive = mostly below about 14%; also: read at 38.3 µM for the half of the compounds with a filed dose
# HCMV antiviral – inhibitors of human cytomegalovirus; HFF cells, HCMV-luciferase reporter, 72 h; active compounds read low; activity change, negative = inhibition, % at 57.5 µM; 4.5% of 410,000 active; AID 1259415; in the data active = activity change below about -60%; inconclusive = no clear call, values can overlap the other calls; inactive = above about -39%
#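 Steps: HFFs plated, 16 h 37C; compounds added; HCMV-luciferase added to MOI 1 PFU/cell; 72 h 37C; OneGlo reagent, 5 min room temperature; luminescence read, normalized to controls.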
# Shiga toxin inh – Shiga toxin inhibition. inhibition, % at 38.7 µM. 9.2% of 290,000 active. AID 2315. Vero cells, Shiga toxin protein synthesis inhibition reporter; in the data active = inhibition mostly above about 28%, no sharp cut-off; inactive = mostly below about 43%
# Pf growth 96h – P. falciparum growth inhibition at 96 hour, primary screen for plastid delayed-death inhibitors | Potency, µM (titrated, usually from 28.7 µM), actives largely listed as inhibitors | 6.9% of 320,000 active | P. falciparum luciferase reporter growth, 96 h | AID 504834
#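 P. falciparum expressing integrated firefly luciferase, in erythrocytes at 2% hematocrit, 0.05% parasitemia, incubated with compounds 96 h at 37 C, 5% CO2. Growth inhibition read as loss of luminescence; two-generation exposure targets delayed-death apicoplast inhibitors.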
# Pf growth 48h – P. falciparum growth inhibition at 48 hours (one generation) | Potency, µM (top dose mostly 28.7 µM), actives largely listed as inhibitors | P. falciparum luciferase growth in erythrocytes, 48 h | 5.9% of 310,000 active
#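 Firefly luciferase activity from engineered P. falciparum reports growth; inhibitors lower the luminescent signal. Cultures contained 2% hematocrit erythrocytes at 0.1% final parasitemia.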
# Numbers stand for hits; - = inactive; ? = inconclusive; . = no result given; [ ] = dose if it differs, or a comment. An excerpt weighted towards active compounds, which were near 20% of everything screened. Unless noted, calls follow the shape of the dose curve; as a rule, active = well fitted inhibition curve with a large enough effect; inconclusive = small, poorly fitted or top-dose-only effect, or another doubt; inactive = no such curve, though single readings can be large or run the other way.
SMILES,Cycloheximide cs,HCMV antiviral,Shiga toxin inh,Pf growth 96h,Pf growth 48h
CC1CCN(C(=S)c2cn(Cc3ccccc3F)c3ccccc23)CC1,-,-,-,13µM,7.4µM
ClC(Br)=C(n1cnc2ccccc21)n1cnc2ccccc21,-,-,-,-,10µM
Cc1ccc(S(=O)(=O)N2CCOCC2)cc1NC(=O)CSc1nnnn1C,-,-,-,-,-
CCOc1ccccc1-n1c(CNc2ccc(F)cc2)nnc1SCC(=O)NCc1ccco1,21.6,-,-,-,11.7µM
COc1ccccc1CNC(=O)c1oc2c(c1C)-c1nn(Cc3ccc(Cl)cc3)cc1CC2,.,-,.,.,.
CC(C)C(NC(=O)CCNC(=O)c1ccc([N+](=O)[O-])cc1)c1nc2ccccc2[nH]1 (stereo not drawn),.,-,.,-,-
COc1cccc(NC(=O)NC2(C(F)(F)F)Oc3ccccc3O2)c1,45,-,66,-,?
COc1cccc(C(=O)Nc2ccccc2N2CCCC2)c1,-,-,-,-,-
Cc1cc(C)cc(NC(=O)c2cc(CN3CCCC3)on2)c1,.,-,.,.,.
CC(=O)Nc1ccc(N=Cc2c(O)c(C(=O)Nc3ccccc3)cc3ccccc23)cc1,-,-,104,-,?
Cc1cccc(Oc2sc(C(=O)c3ccccc3)c(N)c2C#N)c1,-,-,-,-,-
O=C(O)CCN1C(=O)c2ccc(NC(=O)CCc3ccccc3)cc2C1=O,-,-,-,11.7µM,-
Cc1ccc(CNC(=O)CN2C(=O)NC(C)(c3cccc(Br)c3)C2=O)cc1 (stereo not drawn),-,?,-,?,-
CCc1nc(CN2CCN(Cc3ccc(F)c(F)c3)C(CCO)C2)c(C)[nH]1 (stereo not drawn),-,-,-,?,?
Nc1ccccc1SCC(=O)Nc1ccc2c(c1)OCO2,23,-,73,-,-
Fc1ccc(CNC(=S)NC2CCCCCC2)cc1,-,-,-,-,?
CCN(C(=O)COc1ncnc2sccc12)c1ccccc1,-,-,-,-,-
O=c1[nH]c(=O)c2[nH]c(=O)[nH]c2[nH]1,.,.,.,-,-
COc1ccc(/C=C/C(=O)c2cc(Cl)ccc2O)c(OC)c1,25,-,50,?,?
CCOc1ccc(C(C(=O)NC(C)(C)C)N(CCOC)C(=O)CCC(=O)Nc2nccs2)cc1 (stereo not drawn),-,-,-,-,?
Cc1c(C(=O)O)sc2nc(/C=C/c3cccc(F)c3)[nH]c(=O)c12,-,-,-,-,-
COC(=O)c1sc(N)c(C(=O)OC)c1COC(=O)c1c(C)noc1C,-,-,-,?,?
CC(=O)c1ccc(NC(=O)c2cn(-c3ccccc3)nc2-c2ccncc2)cc1,-,-,-,-,-
COc1ccc(NC(=O)CN2c3cccc4cccc(c34)S2(=O)=O)c(OC)c1,14,-,-,.,?
CN(C)Cc1cc(OCc2ccccc2)cc(CN(C)C)c1O,.,-,.,.,.
SMILES,Cycloheximide cs,HCMV antiviral,Shiga toxin inh,Pf growth 96h,Pf growth 48h
Cn1ccc(C(=O)Nc2ccc3c(c2)OCCO3)n1,48.9,-,71.4,-,-
Cc1cc(Cl)nc2ccc(Cc3ccc4nc(Cl)cc(C)c4c3)cc12,-,-,-,?,2.6µM
C=CCn1c(-c2cc(OC)c(OC)c(OC)c2)n[nH]c1=S,-,-,-,-,-
CCCOc1ccc(S(=O)(=O)NNC(=O)c2cc3ccccc3o2)cc1,14,-,-,-,-
CCCCn1cnc2cc(NC(=O)c3cc(OC)c(OC)c(OC)c3)ccc21,.,-,.,.,.
C[n+]1ccc(/C=C/c2cccs2)cc1,-,-,-,2.33µM,2.94µM
Cc1cc(OCC(=O)N(C)C2CCCCC2)ccc1Cl,25,?,-,?,-
Cc1[nH]c(-c2ccco2)nc1C(=O)O,-,-110.5,-,6.57µM,-
COc1ccc(C2C(C(=O)Nc3ccccn3)=C(C)Nc3ncnn32)c(OC)c1 (stereo not drawn),-,-64.1,-,-,-
COc1ccc2nc(-c3ccc(F)cc3)sc2c1,.,-,.,.,.
O=[N+]([O-])c1ccccc1/C=N/N1CCN(c2ccccn2)CC1,36.8,-,46.9,-,-
CCc1ccc(NC(=O)C(=O)N/N=C(\C)CC(=O)Nc2ccc(OC)cc2)cc1,-,-,-,-,-
O=C(c1cc(COc2ccc(F)c(F)c2)on1)N1CCSCC1,47,-,62,-,-
O=C(Nc1cccc(NC(=O)c2nccc3ccccc23)c1)c1ccco1,45,-97,130,?,-
Cc1ccccc1S(=O)(=O)NCC1CCCO1 (stereo not drawn),-,-,.,-,-
CC(C)COc1ccc(C(=O)Nc2scc(-c3ccc(Br)cc3)c2C(=O)OC(C)C)cc1,.,-,.,.,.
Cc1ccccc1N/N=C/c1c(C)nc2ccccn12,-,-,-,?,9.28µM
